# Test results as given in paper PMC4081100, “A DNA-binding-site landscape and regulatory network analysis for NAC transcription factors in Arabidopsis thaliana”.
# What was measured:
# Assay in all cases: universal protein binding microarray (PBM); transcription factors of Arabidopsis thaliana; high values mean tight binding
# [1] = target: T1, GST-ANAC092(1-176) (Arabidopsis thaliana, UniProt Q9FKA0 1-176); conditions: protein: recombinant; tags: GST; chain copies: 2; dsDNA, one strand shown
# T1 sequence: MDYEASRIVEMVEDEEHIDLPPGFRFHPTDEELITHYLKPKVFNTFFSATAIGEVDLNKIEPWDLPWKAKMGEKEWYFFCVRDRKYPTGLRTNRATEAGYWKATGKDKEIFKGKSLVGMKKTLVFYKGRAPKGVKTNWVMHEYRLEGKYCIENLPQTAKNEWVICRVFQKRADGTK
# Procedure, shortened: (§1)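 Binding is expressed as the normalised enrichment score (E-score). Proteins carrying a GST tag, whether NAC-domain, full-length or DNA-binding-domain forms, were induced in cells, and zinc acetate was added for zinc-finger proteins. After purification on glutathione–Sepharose 4B and quantification by A280 or anti-GST western blot, each was applied in duplicate at 200 to 500 nM final to custom all-10-mer Agilent 4 × 180K arrays made double-stranded by primer extension. Gapped and ungapped 8-mers were scored.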
# [2] = target: GST-NTL6(1-168) (Arabidopsis thaliana, UniProt Q9SCK6 1-168); conditions: protein: recombinant; tags: GST; chain copies: 2; dsDNA, one strand shown
# Sequence of GST-NTL6(1-168) (Q9SCK6 1-168): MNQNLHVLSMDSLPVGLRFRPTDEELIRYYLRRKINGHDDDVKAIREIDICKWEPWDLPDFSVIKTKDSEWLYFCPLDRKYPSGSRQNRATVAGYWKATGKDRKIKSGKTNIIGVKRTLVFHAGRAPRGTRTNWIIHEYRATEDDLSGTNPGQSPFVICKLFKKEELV
# Procedure, shortened: as §1
# [3] = target: T2, GST-ANAC019 NAC domain (Arabidopsis thaliana, UniProt Q9C932 14-162); conditions: protein: recombinant; tags: GST; chain copies: 2; dsDNA, one strand shown
# T2 sequence: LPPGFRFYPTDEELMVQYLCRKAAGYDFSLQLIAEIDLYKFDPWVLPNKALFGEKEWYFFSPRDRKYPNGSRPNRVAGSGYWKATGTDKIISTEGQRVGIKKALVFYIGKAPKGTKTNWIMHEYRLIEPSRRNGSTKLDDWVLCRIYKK
# Procedure, shortened: as §1
# [4] = target: T3, GST-ANAC055(1-171) (Arabidopsis thaliana, UniProt Q9LDY8 1-171); conditions: protein: recombinant; tags: GST; chain copies: 2; dsDNA, one strand shown
# T3 sequence: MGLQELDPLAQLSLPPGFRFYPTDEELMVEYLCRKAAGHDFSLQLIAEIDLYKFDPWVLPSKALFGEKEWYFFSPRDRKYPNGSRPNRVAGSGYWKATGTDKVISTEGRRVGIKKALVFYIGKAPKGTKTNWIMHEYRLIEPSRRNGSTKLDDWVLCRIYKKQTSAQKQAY
# Procedure, shortened: as §1
# [5] = target: T4, GST-NAP(1-166) (Arabidopsis thaliana, UniProt O49255 1-166); conditions: protein: recombinant; tags: GST; chain copies: 2; dsDNA, one strand shown
# T4 sequence: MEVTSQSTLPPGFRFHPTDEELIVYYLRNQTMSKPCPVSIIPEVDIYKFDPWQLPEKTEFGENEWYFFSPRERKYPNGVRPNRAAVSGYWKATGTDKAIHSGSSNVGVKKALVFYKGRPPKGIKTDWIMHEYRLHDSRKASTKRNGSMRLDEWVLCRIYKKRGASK
# Procedure, shortened: as §1
# [6] = target: T5, GST-NST2(1-184) (Arabidopsis thaliana, UniProt Q9M274 1-184); conditions: protein: recombinant; tags: GST; chain copies: 2; dsDNA, one strand shown
# T5 sequence: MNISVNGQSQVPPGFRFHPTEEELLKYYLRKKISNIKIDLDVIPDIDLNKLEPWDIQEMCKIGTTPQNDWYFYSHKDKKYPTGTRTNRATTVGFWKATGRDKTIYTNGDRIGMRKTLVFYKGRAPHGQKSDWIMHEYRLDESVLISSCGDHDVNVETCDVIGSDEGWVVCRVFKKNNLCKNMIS
# Procedure, shortened: as §1
# [7] = target: T6, GST-VND3 NAC domain (Arabidopsis thaliana, UniProt Q9FH59 12-162); conditions: protein: recombinant; tags: GST; chain copies: 2; dsDNA, one strand shown
# T6 sequence: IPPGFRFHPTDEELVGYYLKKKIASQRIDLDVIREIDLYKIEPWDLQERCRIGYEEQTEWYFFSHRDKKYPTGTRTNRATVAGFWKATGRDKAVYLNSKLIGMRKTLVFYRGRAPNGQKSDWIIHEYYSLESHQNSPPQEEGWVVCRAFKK
# Procedure, shortened: as §1
# [8] = target: GST-WRKY1(266-371) (Arabidopsis thaliana, UniProt Q9SI37 266-371); conditions: protein: recombinant; tags: GST; dsDNA, one strand shown
# Sequence of GST-WRKY1(266-371) (Q9SI37 266-371): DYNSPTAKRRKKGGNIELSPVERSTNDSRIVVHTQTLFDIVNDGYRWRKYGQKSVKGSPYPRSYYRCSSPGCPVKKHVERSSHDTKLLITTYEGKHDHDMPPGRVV
# Procedure, shortened: as §1
# [9] = target: T7, GST-ATAF1 NAC domain (Arabidopsis thaliana, UniProt Q39013 7-158); conditions: protein: recombinant; tags: GST; chain copies: 2; dsDNA, one strand shown
# T7 sequence: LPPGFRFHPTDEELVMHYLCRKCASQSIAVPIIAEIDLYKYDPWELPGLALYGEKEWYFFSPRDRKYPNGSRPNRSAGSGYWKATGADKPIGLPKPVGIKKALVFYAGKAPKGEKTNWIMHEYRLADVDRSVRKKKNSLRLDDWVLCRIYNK
# Procedure, shortened: as §1
# [10] = target: T8, GST-ANAC092(1-285) full length (Arabidopsis thaliana, UniProt Q9FKA0 1-285); conditions: protein: recombinant; tags: GST; chain copies: 2; dsDNA, one strand shown
# T8 sequence: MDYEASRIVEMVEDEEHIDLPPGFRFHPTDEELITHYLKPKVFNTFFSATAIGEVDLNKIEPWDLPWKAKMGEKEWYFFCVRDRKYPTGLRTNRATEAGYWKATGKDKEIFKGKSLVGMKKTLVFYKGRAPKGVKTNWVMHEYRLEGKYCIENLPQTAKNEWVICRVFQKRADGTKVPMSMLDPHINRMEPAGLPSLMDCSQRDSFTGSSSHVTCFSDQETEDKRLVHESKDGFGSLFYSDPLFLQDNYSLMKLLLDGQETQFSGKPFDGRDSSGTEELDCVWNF
# Procedure, shortened: as §1
# [11] = target: T9, GST-VND7 NAC domain (Arabidopsis thaliana, UniProt Q9C8W9 9-158); conditions: protein: recombinant; tags: GST; chain copies: 2; dsDNA, one strand shown
# T9 sequence: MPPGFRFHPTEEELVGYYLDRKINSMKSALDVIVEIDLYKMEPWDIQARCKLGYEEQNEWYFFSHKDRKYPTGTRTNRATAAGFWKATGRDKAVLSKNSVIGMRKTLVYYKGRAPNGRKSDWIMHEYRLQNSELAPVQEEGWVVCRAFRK
# Procedure, shortened: as §1
# [12] = target: T10, GST-NTL8 NAC domain (Arabidopsis thaliana, UniProt Q9XIN7 14-156); conditions: protein: recombinant; tags: GST; chain copies: 2; dsDNA, one strand shown
# T10 sequence: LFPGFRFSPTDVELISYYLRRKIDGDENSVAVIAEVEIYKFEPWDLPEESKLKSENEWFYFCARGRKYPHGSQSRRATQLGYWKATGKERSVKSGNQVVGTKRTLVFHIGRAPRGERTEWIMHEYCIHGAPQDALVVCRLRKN
# Procedure, shortened: as §1
sequence,measurement,setting,value
GGATTGAC,binding signal,[1],0.0627 E-score
same,binding signal,[2],0.0579 E-score
same,binding signal,[3],0.102 E-score
same,binding signal,[4],0.0598 E-score
same,binding signal,[5],0.0556 E-score
same,binding signal,[6],0.12 E-score
same,binding signal,[7],0.094 E-score
same,binding signal,[8],0.459 E-score
CTTGACTC,binding signal,[1],0.0601 E-score
same,binding signal,[9],0.0754 E-score
same,binding signal,[7],0.0677 E-score
same,binding signal,[8],0.466 E-score
ATAGTCAA,binding signal,[4],0.122 E-score
same,binding signal,[9],0.263 E-score
same,binding signal,[10],0.12 E-score
same,binding signal,[5],0.0851 E-score
same,binding signal,[6],0.146 E-score
same,binding signal,[7],0.211 E-score
same,binding signal,[11],0.12 E-score
same,binding signal,[8],0.473 E-score
AGAGTCAA,binding signal,[3],0.108 E-score
same,binding signal,[6],0.0818 E-score
same,binding signal,[7],0.0953 E-score
same,binding signal,[11],0.0931 E-score
same,binding signal,[8],0.48 E-score
GTCAATCA,binding signal,[3],0.0668 E-score
same,binding signal,[4],0.0807 E-score
same,binding signal,[10],0.169 E-score
same,binding signal,[6],0.0647 E-score
same,binding signal,[12],0.0888 E-score
same,binding signal,[7],0.132 E-score
same,binding signal,[11],0.114 E-score
same,binding signal,[8],0.435 E-score
CAAGACCA,binding signal,[1],0.106 E-score
same,binding signal,[2],0.0845 E-score
same,binding signal,[4],0.092 E-score
same,binding signal,[9],0.0751 E-score
same,binding signal,[6],0.0893 E-score
same,binding signal,[7],0.0681 E-score
same,binding signal,[8],0.408 E-score
TTCGTCAA,binding signal,[2],0.0728 E-score
same,binding signal,[4],0.0829 E-score
same,binding signal,[9],0.106 E-score
same,binding signal,[10],0.0695 E-score
same,binding signal,[6],0.0662 E-score
same,binding signal,[7],0.0782 E-score
same,binding signal,[8],0.437 E-score
GTTGGTCA,binding signal,[4],0.182 E-score
same,binding signal,[9],0.131 E-score
same,binding signal,[5],0.117 E-score
same,binding signal,[7],0.0931 E-score
same,binding signal,[11],0.0967 E-score
same,binding signal,[8],0.448 E-score
CACGGCTC,binding signal,[3],0.42 E-score
same,binding signal,[4],0.384 E-score
same,binding signal,[9],0.336 E-score
same,binding signal,[10],0.18 E-score
same,binding signal,[5],0.3 E-score
same,binding signal,[7],0.337 E-score
same,binding signal,[11],0.377 E-score
AAAGTCGT,binding signal,[3],0.29 E-score
same,binding signal,[4],0.271 E-score
same,binding signal,[9],0.258 E-score
same,binding signal,[5],0.132 E-score
same,binding signal,[6],0.13 E-score
same,binding signal,[7],0.145 E-score
same,binding signal,[11],0.176 E-score
same,binding signal,[8],0.429 E-score
TGACTAAA,binding signal,[2],0.0547 E-score
same,binding signal,[3],0.0691 E-score
same,binding signal,[6],0.111 E-score
same,binding signal,[7],0.0682 E-score
same,binding signal,[11],0.0902 E-score
same,binding signal,[8],0.42 E-score
AAGTCTTC,binding signal,[2],0.204 E-score
same,binding signal,[3],0.052 E-score
same,binding signal,[4],0.0748 E-score
same,binding signal,[9],0.0685 E-score
same,binding signal,[12],0.0771 E-score
same,binding signal,[7],0.123 E-score
same,binding signal,[11],0.0783 E-score
same,binding signal,[8],0.429 E-score
AATGGTCA,binding signal,[2],0.0526 E-score
same,binding signal,[7],0.0734 E-score
same,binding signal,[8],0.434 E-score
CATGGTCA,binding signal,[7],0.0588 E-score
same,binding signal,[8],0.443 E-score
ATATTGAC,binding signal,[9],0.167 E-score
same,binding signal,[5],0.178 E-score
same,binding signal,[7],0.169 E-score
same,binding signal,[11],0.0695 E-score
same,binding signal,[8],0.453 E-score
GTTGACAA,binding signal,[4],0.127 E-score
same,binding signal,[9],0.195 E-score
same,binding signal,[10],0.055 E-score
same,binding signal,[5],0.116 E-score
same,binding signal,[7],0.0521 E-score
same,binding signal,[11],0.0726 E-score
same,binding signal,[8],0.446 E-score
ATTGGTCA,binding signal,[1],0.0884 E-score
same,binding signal,[10],0.105 E-score
same,binding signal,[7],0.0748 E-score
same,binding signal,[8],0.454 E-score
TGGTCAAA,binding signal,[1],0.0858 E-score
same,binding signal,[9],0.062 E-score
same,binding signal,[10],0.0538 E-score
same,binding signal,[7],0.118 E-score
same,binding signal,[8],0.491 E-score
CTATTGAC,binding signal,[2],0.075 E-score
same,binding signal,[4],0.0817 E-score
same,binding signal,[9],0.0721 E-score
same,binding signal,[5],0.0658 E-score
same,binding signal,[7],0.06 E-score
same,binding signal,[8],0.451 E-score
AGGTTGAC,binding signal,[9],0.13 E-score
same,binding signal,[8],0.474 E-score
GGTGGTCA,binding signal,[3],0.0992 E-score
same,binding signal,[8],0.43 E-score
AAAGTCTT,binding signal,[2],0.0508 E-score
same,binding signal,[4],0.109 E-score
same,binding signal,[8],0.429 E-score
